# Measurements from the supplement of paper PMC6555819.
# Tested on: RARa homodimer (NR concentration 270 nM)
# Test: PBM binding z-score (relative to random genomic background probes); higher = stronger binding; sequences stand for … in GC…GCGATTGACAGCGTAGAATGAAGG
# Method in brief: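 Regression normalization was applied to scanned fluorescence from custom Agilent 4×180K protein-binding microarrays. Before scanning, arrays were incubated 1 h with ligand-free nuclear receptor dimers, and binding was detected with antibodies against each partner (one per run). Binding z-scores use the random background probes as reference.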
row,Sequence,PBM binding z-score
1,CCTAGTTGGTCAGCAGGTCACACACCGGATATGA,1.34
2,TGAAGGAGGTTAAAGATCAGGGAACGTGGCGTCG,0.897
3,GCTAGCAGGCCAATTGGGTCACTCAATGACGGGC,-0.664
4,TCAGACTGGTGAAGGTAACTCAGGTACGCAGTCG,-0.373
5,CAGCCTAGGTCACGGCCAGTATAGGAGGAACGTT,0.239
6,CTCGAAAGGTCGTGCTCAGGTGAGTAAACCAAAC,0.14
7,GCTTGAAGATCAAGGTTAAGAAAGACTAAGCTAA,-0.598
8,CCTAGCAGGCCGGGGTCACTCAAGCATTTCGCTT,0.348
9,CAGCCTAGGTCAGGGCCACTATAGGAGGAACGTT,-0.384
10,CCGACTGGAGCAAAGGTTACCATACTCAGTACGA,-0.322
11,TGAATGAGGTTATAAGATCTGGGAACGTTGCAAA,0.0804
12,GATACAGGGTCAGCTAGAGGCCAGGGTATGGAAA,0.0773
13,ACACACAGGTGATGAAGGTAACTCAGGCTATCAT,0.957
14,AGCTCTAGGTAAAGATAGTTCAGTGAATGCAAAT,1.11
15,CCTACTGGGCCAAAAAGGTCAATGATGCCGATAA,0.262
16,GCTCGGACGACAAGGTCAGAGCTTTGTCCGTAGA,-0.933
17,GGAACGAGGGCAAAGTTGATAGCTTCTGTCGACG,-0.449
18,ATATGTGGGTTACATCCGGGTCATTCAGGCTATG,1.06
19,CGAACTAGGTCATTGACAGGACTGTGAATAGTAA,-0.0382
20,TGAATGAGGTTATAAGATTAGGGAACGTTGCAAA,0.154

row,Sequence,PBM binding z-score
1,GCTAGTTGCTCAGTAAAAGGTCACACACCGGTCG,1.56
2,TTACCAAGGTGAGCTGAGGTCGTTAATCCAACTC,-0.951
3,ACAGACAGGTGAGTGAAGGTAACTCATCTGGACG,-0.677
4,GCGACTGGGGCATCAGCAGGTTATCATAACTTAA,-0.474
5,ACTATTAGTTGACTTAGGGTAACCGATACGACGC,0.861
6,TCTCGGAGGACAGGAAGGTCAGAGCTTTCCAGAG,0.192
7,CTGCCTAGGTCAGGGCCAGTATAGGAGGAACGTT,-0.655
8,TGAATGAGGTTATAAAATCAGGGAACGTTGCAAA,-0.0179
9,ACAGACAGGTGATGAAGGTGACTCAGGCTATCAT,0.471
10,CGACCAAGGTCATAGGAGGTCAGTGAAGACAGAT,2.16
11,GTTACAGGGTCAGCTAGAGGCCAGAGTATGGAAA,0.709
12,CCTTACGGGTCACTGACAGGTTATACCATTTGGA,1.11
13,ATCTCTAGGTAAAGTTCAGTGAGAGATCGATAGA,0.975
14,ATCTCTAGGTAACAAATTCAGTGAAAGAGAGGAC,1.4
15,CGTCCAAGGTCAAGGTCAGTGTAAGAGACTCGAA,2.14
16,CGTACAAGGTCAGAGAGGTCAGTGAATGCCGAGT,1.83
17,ACTTACGGGTAAACGAGGTTATAGCACGCGTATA,0.806
18,GCTGCTAGGTCAGGTGGGTCAGCTAACGGGTACG,-0.0518
19,CCTACTGTGCCACGAAAGGTCATTGATTCAGTGA,1.63
20,CCTGCTAGGTCAATGGTCAGCAAAAGCAGCTCGC,-0.178
